Drawing on PubChem BioAssay (EPA / NIEHS), this text covers outcome and AC50 for 14 compounds.

The source made the active and inactive calls. How the source made its calls: active means hit-call score of the fitted dose curve at least 0.9, where 1 is the maximum; inconclusive means response in the unintended direction; inactive means score below 0.9.

Sequence of Androgen Receptor/SRC-1 Co-activator, AR (gene 367) (P10275 whole entry, looked up, the tested form may be a part): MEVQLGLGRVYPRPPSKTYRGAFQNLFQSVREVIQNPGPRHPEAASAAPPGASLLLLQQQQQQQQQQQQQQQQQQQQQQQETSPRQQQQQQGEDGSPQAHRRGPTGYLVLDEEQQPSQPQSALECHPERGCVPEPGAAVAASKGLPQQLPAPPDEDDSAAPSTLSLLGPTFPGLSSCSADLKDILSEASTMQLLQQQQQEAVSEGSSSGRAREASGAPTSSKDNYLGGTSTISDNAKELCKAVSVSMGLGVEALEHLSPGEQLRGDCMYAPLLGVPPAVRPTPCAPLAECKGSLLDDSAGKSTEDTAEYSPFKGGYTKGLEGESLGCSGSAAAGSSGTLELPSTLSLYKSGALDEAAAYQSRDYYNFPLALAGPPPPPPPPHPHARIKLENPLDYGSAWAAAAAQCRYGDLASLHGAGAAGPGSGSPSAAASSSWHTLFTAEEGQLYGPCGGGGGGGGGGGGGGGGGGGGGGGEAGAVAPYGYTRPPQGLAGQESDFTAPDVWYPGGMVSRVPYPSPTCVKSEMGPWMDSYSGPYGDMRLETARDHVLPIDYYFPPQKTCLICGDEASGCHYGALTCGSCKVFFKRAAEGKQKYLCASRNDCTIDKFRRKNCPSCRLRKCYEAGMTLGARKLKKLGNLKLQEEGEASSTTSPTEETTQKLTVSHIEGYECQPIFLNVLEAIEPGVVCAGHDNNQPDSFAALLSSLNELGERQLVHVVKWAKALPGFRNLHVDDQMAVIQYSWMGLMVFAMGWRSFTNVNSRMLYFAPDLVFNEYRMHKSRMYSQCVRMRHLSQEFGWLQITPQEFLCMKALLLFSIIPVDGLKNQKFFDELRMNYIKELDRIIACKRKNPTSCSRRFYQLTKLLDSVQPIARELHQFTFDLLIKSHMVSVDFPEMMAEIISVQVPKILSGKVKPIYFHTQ

The experiment concerns the target Androgen Receptor/SRC-1 Co-activator, AR (gene 367) (UniProt P10275). The experiment is described as follows: OT_AR_ARSRC1_0960: Odyssey Thera (OT) 16-hour HEK293T Protein-Complementation Assay for Androgen Receptor/SRC-1 Co-activator (AID 2283353).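 Further: actives raise the signal above DMSO so potency reflects increased AR and SRC-1 complex.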 The protocol:
OT_AR_ARSRC1_0960 is a cell-based, single-readout assay that uses HEK293T, a human kidney cell line, with measurements taken at 16 hours after chemical dosing in a 384-well plate.OT_AR_ARSRC1_0960 is one of one assay component(s) measured or calculated from the OT_AR_ARSRC1_0960 assay. It is designed to make measurements of protein fragment complementation, a form of binding reporter, as detected with fluorescence intensity signals by Protein-fragment Complementation technology.Data from the assay component OT_AR_ARSRC1_0960 was analyzed into 1 assay endpoint. This assay endpoint, OT_AR_ARSRC1_0960, was analyzed in the positive analysis fitting direction relative to DMSO as the negative control and baseline of activity. Using a type of binding reporter, measures of receptor for gain-of-signal activity can be used to understand the binding at the pathway-level as they relate to the gene AR. Furthermore, this assay endpoint can be referred to as a primary readout, because the performed assay has only produced 1 assay endpoint. To generalize the intended target to other relatable targets, this assay endpoint is annotated to the nuclear receptor intended target family, where the subfamily is steroidal.
Protein-fragment complementation assay, or PCA, is a method for the identification and quantification of protein-protein interactions. In the PCA, the proteins of interest ("bait" and "prey") are each covalently linked to fragments of a third protein (e.g. DHFR, which acts as a "reporter"). Interaction between the bait and the prey proteins brings the fragments of the reporter protein in close proximity to allow them to form a functional reporter protein whose activity can be measured. The OT AR / SRC-1 assay assessed androgen receptor chemical interactions using a rapidly maturing, intensely fluorescent mutant of YFP known as Venus, rationally dissected into two separate fragments. […] Fusion constructs were transfected into HEK293T cells with a (Gly4Ser)2 linker between the AR/SRC-1 and YFP fragment genes to facilitate complementation when interacting proteins bring fragments into close proximity. The construct is stably expressed in HEK293T cells. […] Images were acquired on an Evotec Opera at 2 wavelengths (488 and 635nm), and the ratio of fluorescence in the nucleus relative to fluorescence in the cytoplasm (N/C Ratio) in the 488nm channel was calculated for a minimum of 400 cells per image. Both agonists and antagonists of the AR receptor induce nuclear translocation to varying degrees. […] The OT AR/SRC-1 assay was also run for 16 hours (see description for OT_AR_ARSRC1_0960).
Regarding `CC(C)(C)c1cccc(O)c1`, the compound was classed as inactive.
The same measure, in the same setting: with `CCC(C)(C)C1CCC(=O)CC1` the entry was “inactive”.
The same measure, in the same setting: with `COc1cc(OC)c2ccc(=O)oc2c1` the entry was “inactive”; with `CCO[Si](CC)(OCC)OCC`, “inactive”; with `CC(C)(CO)CO`, “inactive”.
For orientation: AC50 means the midpoint of the concentration-response curve, whichever way the signal moves. For `CCCCCCOc1ccc(O)cc1`, the AC50 was 75.1 µM (active).
On to `CC1=CCC(C(C)(C)O)CC1` (centres undefined), for which the outcome was inactive.
On the same count and under the same terms, the same measure for `CC(=O)N(C)C`: “inactive”; for `CC1COC(=O)O1` (centres undefined): “inactive”.
On the same count and under the same terms, with `FC(F)(F)c1ccc(Cl)c(Cl)c1` the entry was “inactive”.
The same measure, in the same setting: the same measure for `CCCCCCCCCCOC(=O)c1ccccc1C(=O)OCCCCCCCC`: “inactive”; for `CC(CCO)CC(C)(C)C` (centres undefined): “inactive”; for `COC(=O)c1cccc(C(=O)OC)c1`: “inactive”.
Take `OC[C@H]1O[C@@H](O[C@H]2[C@H](O)[C@@H](O)[C@H](O)O[C@@H]2CO)[C@H](O)[C@@H](O)[C@H]1O`: the compound was classed as inactive.
